# Measurements published in PubChem BioAssay AID485317 (Broad Institute, 2010).
# About 11,000 (3.8%) of roughly 290,000 compounds were called active. Many of the other results were omitted from the sample, so actives are more common in it than they were. A number with no mark means an inactive call.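 How the source made its calls: active means mean replicate inhibition above about 79%, with every replicate also reaching it (limit read from the data); inconclusive means only one of the two criteria met; inactive means mean below limit and not every replicate reaching it.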
# Target: FAD-linked sulfhydryl oxidase ALR (Homo sapiens) (UniProt P55789)
# Sequence (P55789 whole entry, looked up): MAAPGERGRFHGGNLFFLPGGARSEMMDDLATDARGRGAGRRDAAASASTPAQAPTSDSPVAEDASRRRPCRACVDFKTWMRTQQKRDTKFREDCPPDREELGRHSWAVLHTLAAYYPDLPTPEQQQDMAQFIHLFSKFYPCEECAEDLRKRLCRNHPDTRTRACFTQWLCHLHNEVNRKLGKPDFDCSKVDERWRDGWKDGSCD
# Assay: ALR-catalysed DTT oxidation blockers – biochemical, H2O2 detection, HRP-luminol luminescence, single point, primary screen (AID 485317)
# Details: purified ALR, stronger effect = higher value, concentration not given here
row,SMILES,inhibition
1,Cc1cc(NC(=O)C(C)N2C(=O)c3ccccc3S2(=O)=O)no1 (centres undefined),3.27%
2,Cc1cccc(C)c1Nc1nnc(SCC(=O)NCCCN2CCCC2=O)s1,3.02%
3,COc1ccc(C2=NOC(Cn3nc(C(=O)NCc4ccc5c(c4)OCO5)cc3-c3ccccc3)C2)cc1 (centres undefined),-0.145%
4,O=C(CN1C2=NCCN2c2ccccc21)c1cccs1,17.3%
5,O=C(Nc1ccc(N2CCOCC2)cc1)c1cccc(S(=O)(=O)N2CCOCC2)c1,13.1%
6,N#Cc1cc([N+](=O)[O-])ccc1NC(=O)COC(=O)c1cnccn1,-7.67%
7,Cc1ccc(-c2c3c(=O)n(C)c(=O)n(C)c3cn2-n2cnnc2)cc1,97.2% (active)
8,O=C(NCc1ccc2c(c1)OCO2)c1cc([N+](=O)[O-])ccc1N1CCOCC1,-3.3%
9,COc1ccc(-c2c(C#Cc3ccsc3)c3cc(-c4ccc(CN5CCOCC5)cc4)ccc3n2C)cc1,-4.78%
10,Fc1ccccc1-c1cc2cc3c(cc2cn1)OCO3,0.64%
11,O=C(Nc1cc(S(=O)(=O)N2CCCCC2)ccc1Cl)C1COc2ccccc2O1 (centres undefined),0.363%
12,O=C(CCCN=C1NS(=O)(=O)c2ccccc21)OCC(=O)c1ccc(F)c(F)c1,-7.91%
13,CC1CCCCC12NC(=O)N(CC(=O)OCc1c(F)cccc1Cl)C2=O (centres undefined),25.1%
14,Cc1csc(=Nc2ccccc2)n1CCO,98.7% (active)
15,Cc1ccc(-c2cc(C(=O)NC3CCN(Cc4ccccc4)CC3)c3ccccc3n2)cc1,1.58%
16,CCOC(=O)c1c(-c2ccccc2)oc2cc(Br)c(O)cc12,13.2%
17,Nc1nnc(SCC(=O)NCC(=O)Nc2ccc(F)c(F)c2F)s1,1.09%
18,COc1ccc(C(=O)OCC(=O)NCCCc2ccccc2)cc1OC,1.14%
19,COc1cc(OC)c(N2CC(C(=O)Nc3cc(Cl)ccc3N3CCOCC3)CC2=O)cc1Cl (centres undefined),-7.16%
20,COc1cc2c(cc1OC)C(C(=O)Nc1cc(C)c(OC)c(C)c1)CC(=O)N2 (centres undefined),-6.22%
21,COc1ccc2c(c1)cc1n2CCN=C1NN,97.6% (active)
22,c1nnc2c3c4c(sc3ncn12)CCC4,45.2%
23,Cc1cccc(N=C2SC(C)CN2C(=O)CN2C(=O)NC3(CCCC3)C2=O)c1 (centres undefined),2.77%

row,SMILES,inhibition
1,CC(C)(C)N1CC(c2nc3ccccc3n2Cc2ccc(F)cc2)CC1=O (centres undefined),-2.5%
2,OC(COCC1COc2ccccc2O1)CN1CCN(c2ccc(F)cc2)CC1 (centres undefined),81.2% (active)
3,CSc1ncccc1C(=O)Nc1cccc(S(=O)(=O)N2CCOCC2)c1,-2.48%
4,COc1ccc(NS(=O)(=O)c2ccc(C)c(C(=O)N(C)Cc3ccc(OC)cc3OC)c2)cc1,-17.9%
5,COc1ccc(C(=O)N2CCC(C(=O)Nc3ccc(C)cc3)CC2)cc1,-30.7%
6,CCOC(=O)COc1cc(O)c2c(=O)cc(-c3ccccc3)oc2c1,-2.55%
7,CCOC(=O)C1CCCN(C(=O)CSc2nnc3nc(C)cc(C)n23)C1 (centres undefined),-0.482%
8,CC(C)(C)c1ccc(Oc2ccc(N)cc2)cc1,98.6% (active)
9,COc1ccc(C)cc1NC(=O)CCCN1C(=O)NC(C)(C)C1=O,0.111%
10,CC(=O)NC1C(OCc2ccccc2)OC(COC(C)=O)C(OC(C)=O)C1OC(C)=O (centres undefined),-6.67%
11,O=C(Nc1ccccc1N1CCCC1)c1ccc2ccccc2c1,77% (active)
12,COc1ccc(CNC(=O)CSc2n[nH]c(N)n2)cc1OC,4.3%
13,COC(=O)c1ccc2c(=O)n(CCN3CCOCC3)c(SCC(=O)Nc3cccc(OC)c3)nc2c1,99.1% (active)
14,C=CCn1c(C2CC(=O)N(c3ccc(C)cc3)C2)nc2ccccc21 (centres undefined),87.3% (active)
15,CCCc1ccc(OCC(O)CN2CCN(CCO)CC2)cc1 (centres undefined),-1.03%
16,Cc1ccc(OCC(=O)NC(C)c2ccccc2)cc1C (centres undefined),-10.2%
17,Cc1ccc2c(CSc3nncs3)cc(=O)oc2c1,-0.57%
18,COc1ccccc1C(=O)NCCC(=O)NN1C(=O)NC2(CCCCC2)C1=O,-0.581%
19,NC(=O)c1ccsc1NC(=O)COC(=O)Cc1n[nH]c(=O)c2ccccc12,-7.95%
20,Nn1c(SCC(=O)Nc2ccc3c(c2)CCC3)nnc1C1CC1,98.6% (active)
21,O=C(COc1ccccc1F)Nc1nc(-c2ccccn2)cs1,-5.87%
22,COC(=O)c1ccc(NC(=O)CSc2nnc(CNc3ccc(OC)cc3)n2C)cc1,-7.45%
23,N=c1c2c3c(sc2ncn1N)CCCC3,-10.4%

row,SMILES,inhibition
1,CCCCc1ccc(NS(=O)(=O)c2cccc(C(=O)N3CCCN(C)CC3)c2)cc1,-4.55%
2,O=C(Nc1cccc(S(=O)(=O)NC2=NCCC2)c1)c1ccc(F)cc1F,-7.53%
3,CCOc1ccc(C(=O)Nc2ccc(S(=O)(=O)NCC3CCCO3)cc2)cc1OCC (centres undefined),1.23%
4,Cc1ccc(-c2nc(CSCC(=O)NC3CCN(Cc4ccccc4)CC3)c(C)o2)cc1,99.5% (active)
5,Cc1ccc(-c2csc(NCCc3nc4cc(Cl)c(Cl)cc4n3CCOCCO)n2)cc1,-6.99%
6,CN(CC(=O)Nc1ccc(OC(F)F)cc1)S(=O)(=O)/C=C/c1ccccc1,0.776%
7,C=CC[C@H](CC(=O)OC(C)(C)C)C(=O)OC[C@H]1CCCN1C(=O)[C@H](CC=C)CC(=O)N(CCO)Cc1ccccc1,-5.27%
8,CN(C(=O)c1cccc(NC(=O)C2CCN(C(=O)OC(C)(C)C)CC2)c1)C1CCC1,4.19%
9,Cc1nc2c(c(C)nn2-c2ccccc2)c(C)c1C,-7.19%
10,O=C(CSc1ncnc2sccc12)NC1CCS(=O)(=O)C1 (centres undefined),-0.589%
11,COc1ccc(N=Cc2c(O)[nH]c3ccccc23)cc1OC,99.3% (active)
12,CCOc1cc(-c2nc3cc(C)ccn3c2NCC2CCCO2)ccc1O (centres undefined),99.6% (active)
13,CC(=O)Nc1ccc(C(=O)CSc2nc3ccc(C)cc3[nH]2)cc1,97.9% (active)
14,CCC(=O)N1CCc2cc(S(=O)(=O)CCC(=O)N3CCN(c4ccccc4F)CC3)ccc21,5.15%
15,Cc1sc2nc(CSCC(=O)Nc3c(Cl)cccc3Cl)[nH]c(=O)c2c1C,36.7%
16,CC(Sc1ccccc1F)C(=O)Nc1cccc(S(=O)(=O)N2CCOCC2)c1 (centres undefined),-3.71%
17,[O-][n+]1ccc(OCc2ccccc2)cc1,-3.31%
18,CCC(CC)c1nnc(NC(=O)C2=COCCO2)s1,2.79%
19,Cc1ccc(CNC(=O)COC(=O)C2CCC2)cc1,2.97%
20,O=C1OC(/C=C/c2ccccc2)=NC/1=C/c1ccco1,9.93%
21,CC(C)NC(=O)Nc1cccc2c1O[C@H](CN(C)S(=O)(=O)c1cccs1)[C@@H](C)CN([C@H](C)CO)C2=O,0.238%
22,COc1ccc(Cl)cc1NC(=O)CCN1CCOCC1,-5.1%
23,C=CC[C@H](CC(=O)NCCO)C(=O)N[C@@H](COC(=O)[C@@H](CC=C)Cc1ccc(F)cc1)Cc1c[nH]c2ccccc12,6.65%

row,SMILES,inhibition
1,O=C(c1ccc(NS(=O)(=O)c2ccc3[nH]c(=O)[nH]c3c2)cc1)N1CCCCC1,0.0938%
2,COc1cc(C=O)c(Br)cc1OCC(=O)NCc1ccccc1,-3.31%
3,CC(=O)c1c(C)[nH]c(C(=O)CN2C(=O)NC(C)(C)C2=O)c1C,0.194%
4,Cn1c(Cc2cccc3ccccc23)nnc1SCC(=O)N1CCN(c2cccc(Cl)c2)CC1,-3.36%
5,CC(C)(C)OC(=O)C[C@@H]1C/C=C\C[C@@H](CC(=O)N(CCO)Cc2ccccc2)C(=O)N[C@H](Cc2ccccc2)COC1=O,-5.13%
6,CS(=O)(=O)c1ccc(Cl)c(NC(=O)COC(=O)c2ncc(Cl)c(Cl)c2Cl)c1,0.688%
7,Nc1cccc(CCc2nc3ccccc3[nH]2)c1,1.01%
8,Clc1ccc2nc(CSc3ccccc3)cn2c1,98.9% (active)
9,CN(C)c1ccc(/C=N/Nc2cc(N3CCOCC3)nc(N3CCOCC3)n2)cc1,98.8% (active)
10,CN1C(=O)c2cccc3c(N)ccc(c23)C1=O,-15.1%
11,Cc1ccc(NC(=O)c2ccc(Cl)nc2)cc1S(=O)(=O)N1CCOCC1,-4.04%
12,Cc1cc(C(=O)OCC(=O)Nc2nccs2)c2ccccc2n1,-1.42%
13,O=C(NCCCN1CCCC1=O)c1ccc(S(=O)(=O)Nc2ccccc2)cc1,-9.87%
14,Cc1csc(NC(=O)CSc2nc(=O)n(CCCN(C)C)c3c2CCC3)n1,-272%
15,O=C(CN1C(=O)c2ccc([N+](=O)[O-])cc2C1=O)Nc1nnc(C2CC2)s1,-1.72%
16,CCOc1ccc(-n2c(SCC(=O)Nc3cc(C(=O)O)ccc3Cl)nc3ccccc3c2=O)cc1,-3.41%
17,Cc1cc(O)ccc1-c1cnc2ccccc2n1,58%
18,Cc1ccc(C)c(-n2c(SCC(=O)O)nc3sc4c(c3c2=O)CCCC4)c1,4.79%
19,CCN(CC)c1ccc(/C=N/NC(=O)CNC(=O)c2cccnc2)cc1,98.6% (active)
20,Cc1csc(NC(=O)c2ccc(C)s2)n1,27.4%
